Screening results deposited in PubChem by National Center for Advancing Translational Sciences (NCATS).
ATXN viability – cell viability loss in ATXN counter-screen | S2 cells (HEK-293 line with an ATXN2-luciferase reporter) viability, CellTiter-Fluor protease fluorescence, 24 h | Potency, µM (titrated, usually from 56.7 µM), hits mostly cytotoxic | hit rate 0.49% among 400,000 | AID 651635; also: nearly all actives have a fitted effect of over 40% in size
HepG2 viability – counter-screen for TGF-b inhibitors: cytotoxicity in HepG2 cells; AID 588856; HepG2 CAGA-GFP viability, ATP luminescence, 18 h; Potency, µM (titrated, usually from 46.1 µM), inactives show at the top dose activity change, negative = cytotoxicity, actives largely listed as cytotoxic; hit rate 0.76% among 410,000
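CellTiter-Glo luminescence gave cytotoxicity after 18 hours at 37 degrees C. The cells were HepG2 CAGA-GFP in 1% FBS DMEM, stimulated with 500 pg/mL TGF-beta after compound addition. %Activity was normalised to no-cell wells (complete cell-killing) and DMSO (no toxicity), and curves were fitted and classified.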
GLP1R inv ag – inverse agonists of human GLP-1 receptor. hit rate 1.6% among 410,000. AID 624417. HEK293 GLP-1R CRE-luciferase, luminescence, 24 h; GLP-1R form is constitutively active. Potency, µM (top dose mostly 38.3 µM), for the others: at the top dose activity change, negative = inhibition, most hits filed as inhibitors; also: % is scaled to controls: 0 for no effect and ±100 for the full control effect; nearly all actives have a fitted effect of over 55% in size
Target sequence (P43220 whole entry, looked up): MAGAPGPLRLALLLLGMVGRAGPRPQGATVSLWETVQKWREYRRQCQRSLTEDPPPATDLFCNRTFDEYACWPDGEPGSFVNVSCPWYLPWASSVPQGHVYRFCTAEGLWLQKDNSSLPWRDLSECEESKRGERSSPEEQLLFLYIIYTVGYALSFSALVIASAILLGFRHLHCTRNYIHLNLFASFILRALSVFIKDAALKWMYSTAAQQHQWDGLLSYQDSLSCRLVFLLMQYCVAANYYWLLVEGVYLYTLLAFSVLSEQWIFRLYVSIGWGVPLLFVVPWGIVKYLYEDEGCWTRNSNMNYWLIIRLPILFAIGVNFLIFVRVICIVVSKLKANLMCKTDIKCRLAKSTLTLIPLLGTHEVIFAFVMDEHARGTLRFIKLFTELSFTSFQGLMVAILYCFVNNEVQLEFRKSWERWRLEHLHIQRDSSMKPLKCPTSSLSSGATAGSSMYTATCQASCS
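HEK293 cells stably co-expressing constitutively active GLP-1R and a cAMP-responsive luciferase reporter were seeded in DMEM with 10% Nu serum, given compounds after 12 h, and incubated 24 h at 37 deg C. Luminescence was then read.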
ATXN2 expr inh – ATXN2 expression inhibition; HEK-293 ATXN2-luciferase reporter, luminescence, 24 h; Potency, µM (top dose mostly 57 µM), without a hit: top-dose activity change, negative = inhibition, hits mostly inhibitors; hit rate 0.72% among 360,000; AID 1745845; also: % is scaled to controls: 0 for no effect and ±100 for the full control effect; nearly all actives have a fitted effect of over 55% in size
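ATXN2-luciferase reporter cells (luciferase flanked by upstream and downstream ATXN2 gene portions) were treated 24 h at 37 °C with compounds at up to 57 uM. SteadyGlo luminescence gave expression; GF-AFC fluorescence gave viability.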
TGFb inhibitor – blocks TGF-b signaling; HepG2 CAGA-GFP TGF-b/SMAD3 reporter, GFP fluorescence, 18 h; TGF-beta stimulated, 500 pg/mL final; Potency, µM (top dose mostly 46.1 µM), without a hit: at the highest dose activity, negative = inhibition, hits mostly inhibitors; hit rate 1.2% among 410,000; AID 588855; also: % is scaled to controls: 0 for no effect and ±100 for the full control effect; nearly all actives have a fitted effect of over 65% in size
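HEPG2 CAGA-GFP cells (1000/well, DMEM with 1% FBS) were pre-incubated 2 h at 37 degrees C, given compound by pin tool, then stimulated with TGF-beta at 500 pg/mL final for 18 h before per-cell GFP fluorescence imaging.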
GLP1R ag – agonists of human GLP-1 receptor. P43220. HEK293 GLP-1R CRE-luciferase, luminescence, 4-6 h; cells express a hypersensitive GLP-1R form. Potency, µM (doses to about 45.6 µM), inactives show at the top dose activation, usual class: activators. hit rate 0.007% among 380,000. AID 624172; also: % of control where 0% means no effect
* = called active by the depositor; i = inactive; ? = inconclusive; nt = not tested or not shown; [ ] = remark or other dose. The list is not random: actives were taken first. Their share in the collection is about 3.7%. Calls follow the shape of the dose curve; as a rule, active = well fitted curve in the direction sought with a large enough effect; inconclusive = small, poorly fitted or top-dose-only effect, or another doubt; inactive = no such curve, though single readings can be large; an effect the other way counts as inactive or inconclusive. Potency is read from the fitted curve at half-maximal effect.

SMILES | ATXN viability | HepG2 viability | GLP1R inv ag | ATXN2 expr inh | TGFb inhibitor | GLP1R ag
CCOC(=O)N1CCC(N(CCN(C)C)C(=S)Nc2cc(Cl)ccc2C)CC1 | i | -7% | 5.6µM* | -29% | 9% | 11%
CCOc1cc(/C=N/Nc2nnc(C)n2N)ccc1O | i | 11µM* | -19% | -33% | 11µM* | -1%
C[N+](C)(C)c1ccc(/C=C2\C=Cc3ccccc32)cc1 | nt | -31% | nt | nt | 11% | nt
CCOC(=O)CC(NC(=O)c1cc2cc(Cl)ccc2oc1=O)c1ccc(C)cc1 (stereo not drawn) | i | -18% | -5% | 2% | 1% | -4%
COc1cc(Nc2nc(SCC(=O)c3ccc(Br)cc3)nc3ccccc23)cc(OC)c1 | nt | 10µM* | -17% | nt | ? | nt
O=C(Cc1c[nH]c2ccccc12)OCC(=O)c1ccccc1 | i | 5% | 13µM* | 7% | 9% | 2%
Cc1ccc(S(=O)(=O)c2nc(-c3ccc(F)cc3)oc2N2CCN(c3ccccc3)CC2)cc1 | nt | 0% | 11% | nt | 0% | nt
Cc1ccc(-c2csc(N3CCN(CCCn4c(C(F)(F)F)nc5ccccc54)CC3)n2)cc1 | ? | -24% | ? | -26% | ? | -3%
Cc1ccc(C(=O)N2c3ccc(C)cc3C(C)(c3ccccc3)CC2(C)C)cc1 (stereo not drawn) | nt | -17% | ? | nt | ? | nt
O=C1NC[C@H](c2ccccc2)OC(=O)[C@H](Cc2ccc(F)cc2)CC/C=C/C[C@H]1CC(=O)N(CCO)Cc1ccccc1 | ? | nt | -6% | 0% | ? | -6%
COC(=O)c1ccc(C23CC4(C2)[C@H](CN(C)[C@@H]4c2ccccc2)C3c2ccc(C(F)(F)F)cc2)cc1 (stereo partly drawn) | ? | -3% | 10µM* | 6% | 1% | -4%
O=C(O)c1ccc2nc(-c3cc4cccc(O)c4oc3=O)[nH]c2c1 | nt | 8.9µM* | ? | nt | nt | nt
NCCC(=O)[N-][C@@H](Cc1cnc[nH]1)C(=O)O.[Zn] | i | nt | nt | nt | nt | nt
CCCCC/C(C=O)=C\c1ccccc1 | i | nt | nt | 12% | nt | nt
CCC(C(=O)NCc1ccco1)N(C(=O)CNS(=O)(=O)c1ccccc1)C1CCCCC1 (stereo not drawn) | i | -1% | 11% | -2% | -20% | -4%
CCSc1n[nH]c2nc3c(c(=O)n12)C1(CCCC1)Cc1ccccc1-3 | nt | -7% | ? | 0% | -5% | -1%
CCCOc1ccc(C(=O)C(CN2CCCC2)c2ccccc2)cc1 (stereo not drawn) | ? | -92% | ? | ? | ? | 4%
O=C(Nc1ccc2ccccc2c1)C(c1ccccc1)C1CCCC1 (stereo not drawn) | ? | -3% | 5µM* | nt | ? | -8%
COc1ccc2c(c1)CCc1c-2n[nH]c1C(=O)NCCC(C)C | i | -26% | 7.9µM* | -18% | -13% | -3%
CCN(CC)c1ccc(NC(=O)c2c(C)nn(-c3ccc(F)cc3)c2-n2cccc2)c(C)c1 | ? | -29% | 5µM* | ? | ? | 1%
COc1ccc(C(=O)NC(=S)Nc2ccc(CN3CCOCC3)cc2)cc1Br | ? | -54% | 13µM* | nt | 11µM* | -8%
Clc1nc(NCC2CCCO2)c2[nH]cnc2n1 (stereo not drawn) | nt | 0% | nt | nt | -1% | nt
N#CC1(c2cccc(C(=O)Nc3cc(Oc4ccc5nc(NC(=O)C6CC6)sc5n4)ccc3F)c2Cl)CC1 | nt | nt | nt | -10% | nt | nt
CCOC(=O)c1c(NC(=O)CSc2cn(CCNC(=O)c3c(F)cccc3F)c3ccccc23)sc2c1CCCC2 | ? | -2% | 11% | -9% | 0% | 1%
Cc1cc(C)c2c(NC(=O)CCl)nn(C)c2n1 | ? | -13% | ? | -4%[11.3 µM] | -3% | -4%
SMILES | ATXN viability | HepG2 viability | GLP1R inv ag | ATXN2 expr inh | TGFb inhibitor | GLP1R ag
Cc1ccccc1-c1nc(CNC(=O)NC2CCCCC2)c(C)o1 | i | -12% | 13% | 1% | 27% | nt
COc1cc(/C=C2/C(=O)c3cccc([N+](=O)[O-])c3C2=O)c(Br)cc1O | nt | -33% | 10µM* | 22µM* | ? | -1%
Cc1ccc(-n2nc(C(=O)N(C)c3ccc(C)c(C)c3)c3c4ccccc4n(C)c3c2=O)cc1 | i | -3% | 0% | -4% | -17% | nt
N/C(CC(=O)NC1CCCCC1)=N\OCC(=O)Nc1ccc(Cl)c(Cl)c1 | i | -13% | 22µM* | -23% | -24% | 10%
Cc1occc1C(=O)NCCN1Cc2ccccc2OC(c2ccccc2F)C1 (stereo not drawn) | i | nt | nt | nt | nt | nt
COC(=O)c1ccc(NC(=O)COc2ccccc2C(=O)Nc2ccccc2)cc1 | nt | -5% | nt | nt | 5% | nt
CC(C)(CNC(=S)NCCc1ccccc1)CNC(=S)NCCc1ccccc1 | ? | -39% | ? | ? | 16µM* | -3%
CS(=O)(=O)c1ncc(Cl)c(C(=O)N2CCN(c3cccc(Cl)c3)CC2)n1 | nt | 3.5µM* | ? | nt | 2.8µM* | nt
CC1(C)CC(NS(=O)(=O)c2ccc3ccccc3c2)CC(C)(C)N1 | i | -7% | 11µM* | -11% | -6% | 4%
COc1ccc2ccc3c(c2c1)N=C[C@]1(O3)N(C)c2ccccc2C1(C)C | i | 6.3µM* | ? | -16% | ? | -9%
O=C(COC(=O)c1ccccc1Cc1ccccc1)Nc1ccc(SC(F)F)cc1 | ? | -2% | ? | -7% | ? | 0%
COc1cccc(Nc2sc(C(=O)c3ccc(F)cc3)c(N)c2C(=O)NCc2ccc(C)cc2)c1 | nt | -46% | ? | nt | 14µM* | nt
COc1ccccc1-c1nnc(SCC(=O)NCc2c(C)c(Cl)cc(C(C)C)c2O)o1 | ? | -101% | ? | ? | 18µM* | -1%
CCCC(CCC)C(=O)Nc1ccc2c(c1)N(C(=O)CN1CCN(C)CC1)c1ccccc1CC2 | i | -25% | 7.9µM* | -1% | -23% | 6%
